Where “and” joins values, the source holds several entries; their conditions need not be identical. Equal values may be shown once. Screen size: about 5,500 compounds; about 2,000 (36%) were called active. About 18% were inconclusive and are not listed. No stated cut-off is given here; in the data, active means normalized growth mostly below about 0.91 (no sharp cut-off); inconclusive means no clear call, values can overlap the other calls; inactive means mostly above about 0.92. The list shows a part of the results.
Experiment: chemical genetic growth profiling, strain panel (AID 1159580);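 further: tested at 20 µM; growth read once vehicle control cultures reached saturation at 30 °C; 1 = growth at the plate median or of vehicle wells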
Conditions: S. cerevisiae deletion strains, growth OD

Measured: normalized growth

NS(=O)(=O)c1cc2c(cc1Cl)NC(C(Cl)Cl)NS2(=O)=O (configuration not stated)
inactive: locus YAL021C, strain ccr4, stronger effect = lower value 0.977 | locus YAL026C, strain drs2, stronger effect = lower value 0.968 | locus YAL030W, strain snc1, stronger effect = lower value 0.978 | locus YBL061C, strain skt5, stronger effect = lower value 0.985 | locus YBR009C, strain hhf1, stronger effect = lower value 0.919 | locus YBR021W, strain FUR4, stronger effect = lower value 1.01 | locus YBR023C, strain chs3, stronger effect = lower value 0.978 | locus YBR171W, strain sec66, stronger effect = lower value 0.972 | locus YBR229C, strain ROT2, stronger effect = lower value 1.01 | locus YBR231C, strain swc5, stronger effect = lower value 0.979 | locus YBR279W, strain paf1, stronger effect = lower value 0.984 | locus YCL011C, strain gbp2, stronger effect = lower value 0.96 | locus YCL016C, strain dcc1, stronger effect = lower value 0.967 | locus YCL029C, strain bik1, stronger effect = lower value 1.02 | locus YCL069W, strain vba3, stronger effect = lower value 0.988 | locus YCR088W, strain abp1, stronger effect = lower value 0.96 | locus YDL005C, strain med2, stronger effect = lower value 0.974 | locus YDL035C, strain GPR1, stronger effect = lower value 0.991 | locus YDL040C, strain nat1, stronger effect = lower value 0.986 | locus YDL074C, strain BRE1, stronger effect = lower value 1.01 | locus YDL101C, strain DUN1, stronger effect = lower value 1 | locus YDL134C, strain PPH21, stronger effect = lower value 1.02 | locus YDL185W, strain tfp1, stronger effect = lower value 1.02 | locus YDL192W, strain arf1, stronger effect = lower value 1.02 | locus YDR001C, strain nth1, stronger effect = lower value 0.957 | locus YDR069C, strain doa4, stronger effect = lower value 0.989 | locus YDR101C, strain arx1, stronger effect = lower value 1.01 | locus YDR137W, strain rgp1, stronger effect = lower value 0.97 | locus YDR150W, strain NUM1, stronger effect = lower value 1.01 | locus YDR159W, strain sac3, stronger effect = lower value 0.918 | locus YDR162C, strain NBP2, stronger effect = lower value 1.01 | locus YDR195W, strain ref2 0.992 | locus YDR297W, strain sur2, stronger effect = lower value 0.984 | locus YDR318W, strain mcm21, stronger effect = lower value 1.02 | locus YDR334W, strain swr1, stronger effect = lower value 0.979 | locus YDR335W, strain msn5, stronger effect = lower value 0.963 | locus YDR388W, stronger effect = lower value 1.02 | locus YDR392W, strain spt3, stronger effect = lower value 0.917 | locus YDR502C, strain sam2, stronger effect = lower value 1.01 | locus YEL003W, strain gim4, stronger effect = lower value 0.976 | locus YEL037C, strain rad23, stronger effect = lower value 0.98 | locus YEL061C, strain CIN8 (second series), stronger effect = lower value 0.971 | locus YEL061C, strain CIN8, stronger effect = lower value 1.01 | locus YER015W, strain faa2, stronger effect = lower value 0.977 | locus YER016W, strain bim1, stronger effect = lower value 0.926 | locus YER110C, stronger effect = lower value 1.02 | locus YER111C, strain swi4, stronger effect = lower value 0.982 | locus YER155C, strain BEM2 (second series), stronger effect = lower value 1.03 | locus YER155C, strain BEM2, stronger effect = lower value 1.01 | locus YER167W, strain BCK2, stronger effect = lower value 1.01 | locus YFR010W, strain ubp6, stronger effect = lower value 0.984 | locus YGL078C, strain dbp3, stronger effect = lower value 1.01 | locus YGL086W, strain mad1, stronger effect = lower value 1.01 | locus YGL167C, strain pmr1, stronger effect = lower value 0.963 | locus YGL173C, strain kem1, stronger effect = lower value 0.998 | locus YGL227W, strain vid30, stronger effect = lower value 0.98 | locus YGL240W, strain doc1, stronger effect = lower value 0.99 | locus YGL248W, strain PDE1, stronger effect = lower value 0.997 | locus YGL253W, strain hxk2, stronger effect = lower value 0.976 | locus YGR135W, strain pre9, stronger effect = lower value 1.01 | locus YGR252W, strain gcn5, stronger effect = lower value 0.991 | locus YHR013C, strain ard1, stronger effect = lower value 0.914 | locus YHR027C, strain rpn1, stronger effect = lower value 0.975 | locus YHR030C, strain SLT2, stronger effect = lower value 1.01 and 0.993 | locus YHR079C, strain IRE1 (second series), stronger effect = lower value 1.01 | locus YHR079C, strain IRE1, stronger effect = lower value 0.989 | locus YHR094C, strain hxt1, stronger effect = lower value 1.01 | locus YHR129C, strain ARP1, stronger effect = lower value 0.993 | locus YHR142W, strain chs7, stronger effect = lower value 0.981 | locus YHR200W, strain rpn10, stronger effect = lower value 1.01 | locus YIL066C, strain RNR3, stronger effect = lower value 1.02 | locus YIL073C, strain SPO22, stronger effect = lower value 1.06 | locus YIL125W, strain kgd1, stronger effect = lower value 1.01 | locus YIR030C, strain dcg1, stronger effect = lower value 1.02 | locus YJL092W, strain hpr5, stronger effect = lower value 0.987 | locus YJL095W, strain BCK1 (second series), stronger effect = lower value 0.973 | locus YJL095W, strain BCK1, stronger effect = lower value 0.991 and 0.983 | locus YJL115W, strain asf1, stronger effect = lower value 0.963 | locus YJL129C, strain trk1, stronger effect = lower value 0.968 | locus YJL134W, strain LCB3, stronger effect = lower value 1.01 | locus YJL154C, strain vps35, stronger effect = lower value 0.978 | locus YJL164C, strain tpk1, stronger effect = lower value 0.94 | locus YJL166W, strain qcr8, stronger effect = lower value 0.993 | locus YJL168C, strain set2, stronger effect = lower value 1.01 | locus YJL187C, strain SWE1 (second series), stronger effect = lower value 1.01 | locus YJR043C, strain POL32, stronger effect = lower value 1 | locus YJR066W, strain TOR1, stronger effect = lower value 0.931
